Measured values from PubChem BioAssay AID485341 (National Center for Advancing Translational Sciences (NCATS), 2010).
The whole screen tested about 330,000 compounds, of which about 1,700 (0.52%) were called active. Where a call stands in place of a potency, no number is given. Calls follow the shape of the dose curve; as a rule, active = well fitted inhibition curve with a large enough effect; inconclusive = small, poorly fitted or top-dose-only effect; inactive = no such curve, though single readings can be large or run the other way. This excerpt belongs to a sample that is enriched for actives.

target: Beta-lactamase (Escherichia coli (strain K12)) (UniProt P00811); assay: qHTS Inhibitors of AmpC Beta-Lactamase (assay without detergent); conditions: AmpC nitrocefin hydrolysis, absorbance 480 nm, 0.0001% Triton; series mostly up to 57.1 µM; also: nearly all actives have a fitted effect of over 20% in size
Summary of the method: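 AmpC (5.3 nM in the dispensed reagent) in 20 mM phosphate pH 7.0 with 0.01% (detergent screen) or 0.0001% Triton X-100 was preincubated with compounds for 15 min at room temperature. Nitrocefin was then added from an 800 uM solution, and hydrolysis was followed at 480 nm.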
Potency is read from the fitted curve at half-maximal effect.

Sequence of Beta-lactamase (Escherichia coli (strain K12)) (P00811 whole entry, looked up): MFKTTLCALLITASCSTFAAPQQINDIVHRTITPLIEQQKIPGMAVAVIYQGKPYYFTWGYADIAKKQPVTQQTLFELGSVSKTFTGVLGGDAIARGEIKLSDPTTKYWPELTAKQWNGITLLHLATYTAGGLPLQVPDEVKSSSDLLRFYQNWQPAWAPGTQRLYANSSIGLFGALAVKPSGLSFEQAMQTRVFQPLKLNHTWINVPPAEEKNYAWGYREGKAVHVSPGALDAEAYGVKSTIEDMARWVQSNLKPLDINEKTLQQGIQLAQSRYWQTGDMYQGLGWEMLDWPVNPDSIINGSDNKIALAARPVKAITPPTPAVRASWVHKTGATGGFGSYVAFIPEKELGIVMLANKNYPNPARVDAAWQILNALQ

Row | Compound | Potency | activity change, negative = inhibition
1 | O=C1C(Cl)=C(N2CCOCC2)C(=O)N1c1ccccc1 | inactive | –
2 | Cc1ccccc1Cn1nc(C)c(NC(=O)C(F)(F)F)c1C | inactive | –
3 | Cc1ccccc1-c1nc(CS(=O)(=O)CC(=O)N2CCc3ccccc3C2)c(C)o1 | 11.2 µM (active) | –
4 | CCC(C)Cn1c(O)cc2nn(-c3nc4ccccc4s3)c(=O)c-2c1C (stereo unspecified) | 17.8 µM (active) | –
5 | N#C/C(=C(/O)COC(=O)COc1ccc(Cl)cc1)c1nc2ccccc2[nH]1 | 11.2 µM (active) | –
6 | CCOc1ccc(N2C(=O)CSC2=NC#N)cc1 | inactive | –
7 | Cc1ccc(N(CC(=O)Nc2cc(C)cc(C)c2)S(=O)(=O)c2cccc3nonc23)cc1 | 15.8 µM (active) | –
8 | Cc1ccc(N=Cc2c(O)cc(C)oc2=O)c(C)c1 | inactive | –
9 | CCCn1nc2cc(C(=O)NCc3ccccc3)ccc2c1OCC | inactive | –
10 | O=C(CCc1ccccc1F)N1CCN(c2ccccc2)CC1 | inactive | –
11 | c1csc(-c2nnc(COc3ccc4c(c3)OCO4)o2)c1 | inactive | –
12 | Cc1ccc(Sc2cc(N3CCOCC3)nc(-c3ccccc3)n2)cc1 | inactive | –
13 | O=C(CSc1nnc(-c2c[nH]c3ccccc23)n1-c1ccc(F)cc1)NCc1ccco1 | inactive | –
14 | NS(=O)(=O)c1ccc(CNC(=O)c2cccc(Oc3ccccc3)c2)cc1 | inactive | –
15 | COc1cccc(CNC(=O)CN(C)S(=O)(=O)c2ccc3c(c2)c(=O)n(C)c(=O)n3C)c1 | inactive | –
16 | Cc1c(Cl)cnc(NC(=O)COC(=O)c2ccc(S(=O)(=O)NCc3ccco3)cc2)c1Cl | inactive | –
17 | CC(C)CC1(C)NC(=O)N(CC(=O)Nc2ccc3c(c2)OCCO3)C1=O (stereo unspecified) | inactive | –
18 | CCC(=O)N(Cc1ccccc1)c1ccccn1 | inactive | –
19 | O=C(NCCc1ccco1)C(=O)NCCC1CCCCN1S(=O)(=O)c1ccccc1 (stereo unspecified) | inactive | –
20 | COC(=O)[C@]1(Cc2ccccc2)N[C@H](CN(C)S(=O)(=O)c2ccc(OC(F)(F)F)cc2)[C@@H]2C(=O)N(Cc3ccccc3)C(=O)[C@@H]21 | inactive | –
21 | COC(=O)c1ccc(NC(=O)CSc2nnc(Cc3cccn3C)n2-c2ccc(F)cc2)cc1 | inactive | –
22 | O=C(NCc1ccc(Cl)cc1)C1CCN(S(=O)(=O)c2cccs2)CC1 | inactive | –
23 | Cc1ccc(N2C(=O)C3N=NN(CC(=O)N4N=C(c5cccc6ccccc56)CC4c4ccccc4)C3C2=O)cc1 (stereo unspecified) | inactive | –
24 | CC1CN(Cc2nc3c(c(=O)n(C)c(=O)n3C)n2Cc2cccc(Cl)c2)CC(C)O1 (stereo unspecified) | 44.7 µM (active) | –

Row | Compound | Potency | activity change, negative = inhibition
25 | O=C(CN1CCCC1)Nc1sc2c(c1C(=O)Nc1ccccc1)CCCC2 | inactive | –
26 | Cc1cc(C(=O)N/N=C/c2ccc(O)c([N+](=O)[O-])c2)c(C)n1-c1ccc(F)cc1 | 17.8 µM (active) | –
27 | CCN(CC)S(=O)(=O)c1ccc2nc(COC(=O)c3n[nH]c4ccccc34)[nH]c2c1 | 22.4 µM (active) | –
28 | Cc1ccc(C(=O)NNC(=O)c2ccc3c(c2)OCCO3)cc1 | inactive | –
29 | Cc1ccc(S(=O)(=O)N(CC(=O)NCc2ccco2)c2ccccc2C)cc1 | inactive | –
30 | CCOC(=O)C1C(c2ccc(O)cc2)NC(=O)NC1(O)C(F)(F)F (stereo unspecified) | inactive | –
31 | CCOC(=O)N1CCC(NC(=O)Cn2cc3c(n2)CCCCC3)CC1 | 35.5 µM (active) | –
32 | COCCCNC(=S)N1CCN(c2nc(-c3cccc(OC)c3)cs2)CC1 | inactive | –
33 | Fc1cccc(Cc2noc(CN3CCN(c4cnccn4)CC3)n2)c1 | inactive | –
34 | Cc1cc(Nc2cccc(F)c2)n2ncnc2n1 | inactive | –
35 | Cc1cc(-c2nnc(CCC(=O)NC(c3ccccc3)c3ccccc3)o2)no1 | inactive | –
36 | Cn1c(=O)n(C)c2cc(NS(=O)(=O)c3ccc(F)cc3)ccc21 | – | -28.5% [at 2.29 µM] (inactive)
37 | O=S(=O)(Nc1ncccn1)c1ccc(NS(=O)(=O)c2cccc(Cl)c2Cl)cc1 | inactive | –
38 | C/C(CC(C)C)=N\Oc1nc(C)cc(C)n1 | inactive | –
39 | COc1ccc(NC(=O)CSc2nc(C)cs2)cc1 | inactive | –
40 | CCc1ccc(-n2c(=S)sc3c(=O)n(-c4ccccc4OC)c(=S)[nH]c32)cc1 | inactive | –
41 | O=C(COc1ccc([N+](=O)[O-])cc1)Nc1cccc(C(=O)Nc2ccccc2C(=O)O)c1 | inactive | –
42 | Cc1ccc(-n2c(C)cc(/C=C(\C#N)C(=O)NCC3CCCO3)c2C)cc1 (stereo unspecified) | inactive | –
43 | COc1ccccc1CNC(=O)C1CCCN(S(=O)(=O)c2cccc3cccnc23)C1 (stereo unspecified) | 22.4 µM (active) | –
44 | CCOc1ccc2[nH]c(C(=O)N/N=C/c3cccc(OC)c3OC)cc2c1 | inactive | –
45 | COC(=O)CCC(=O)N1CCCC(CO)(Cc2ccccc2)C1 (stereo unspecified) | inactive | –
46 | O=C1OC(NC(=O)c2ccccc2)C(N2CCOCC2)=C1Cl (stereo unspecified) | inactive | –
47 | O=C(OCC1O[C@@H](OC(=O)c2cc(O)c(O)c(O)c2)[C@@H](OC(=O)c2cc(O)c(O)c(O)c2)[C@@H](OC(=O)c2cc(O)c(O)c(O)c2)[C@@H]1OC(=O)c1cc(O)c(O)c(O)c1)c1cc(O)c(O)c(O)c1 (stereo partly specified) | 1 µM (active) | –
48 | COc1ccc(CC(=O)N[C@@H]2c3cc(OC)c(OC)cc3C[C@H]2OCc2ccccc2)cc1 | inactive | –

Row | Compound | Potency | activity change, negative = inhibition
49 | O=C(CSc1nnc(-c2ccncc2)n1C1CCCCC1)Nc1ccccc1 | inactive | –
50 | O=S(=O)(Nc1cccc(-c2ccc(N3CCOCC3)nn2)c1)c1ccc(Cl)c(Cl)c1 | inactive | –
51 | Cc1ccc(NC(=O)c2cccc(S(=O)(=O)N3CCCc4ccccc43)c2)nc1 | inactive | –
52 | C[C@H](NC(=O)c1ccccc1)C(=O)OCC(=O)c1c[nH]c2ccccc12 | inactive | –
53 | CCC(C)NC(=O)c1ccccc1NC(=O)c1ccccc1N(C)S(C)(=O)=O (stereo unspecified) | inactive | –
54 | Cc1ccccc1C(=O)O | inactive | –
55 | COc1ccc(CSc2nnnn2-c2ccc(C(=O)O)cc2)cc1 | inactive | –
56 | CN(C)Cc1c(O)ccc2c(=O)c(-c3ccccc3Cl)coc12 | inactive | –
57 | COC(=O)[C@@H]1CC(O)CN1C(=O)C12CC3CC(CC(C3)C1)C2 (stereo partly specified) | inactive | –
58 | CC[N+]1(CC)CC2=Cc3ccccc3CC2C1 (stereo unspecified) | inactive | –
59 | COc1ccc(NC(=O)c2ccc(C#CC(C)(C)O)cc2)cc1 | inactive | –
60 | CC1CCN(C(=O)/C(=C\c2ccccc2F)NC(=O)c2ccccc2)CC1 | inactive | –
61 | O=C(N/N=C/c1cc(Cl)cc([N+](=O)[O-])c1O)C(O)(c1ccccc1)c1ccccc1 | 10 µM (active) | –
62 | O=C(Cc1cccs1)Nc1nnc(SCc2ccc(F)cc2)s1 | inactive | –
63 | CCOC1CS(=O)(=O)CC1OCC (stereo unspecified) | inactive | –
64 | CCOc1c2ccc(C(=O)NCc3ccc(OC(F)(F)F)cc3)cc2nn1C | inactive | –
65 | CCOC(=O)C1CCCN(C(=O)CSc2nnc3nc(C)cc(C)n23)C1 (stereo unspecified) | inactive | –
66 | Cn1nccc1/C=N\NC(=O)c1ccc(Cl)cc1 | inactive | –
67 | Cc1cc(NC(=O)CS(=O)(=O)c2cn(C)c3ccccc23)no1 | 10 µM (active) | –
68 | Cc1cc(O)c(C(=O)/C=C/c2c(F)c(F)c(F)c(F)c2F)c(=O)o1 | 11.2 µM (active) | –
69 | Clc1ccc(C2CC(c3cccs3)n3ncnc3N2)cc1Cl (stereo unspecified) | 0.708 µM (active) | –
70 | Cc1cc(NC(=O)C(C)N2C(=O)c3ccccc3S2(=O)=O)no1 (stereo unspecified) | 25.1 µM (active) | –
71 | Nc1cc(N2CCCCCC2)c2nonc2c1[N+](=O)[O-] | inactive | –
72 | Cc1nc(SCC(=O)N2CC(=O)Nc3ccccc32)c2c(C)c(C)sc2n1 | inactive | –

Row | Compound | Potency | activity change, negative = inhibition
73 | CC(=O)Nc1ccc(C(=O)OCC(=O)Nc2ccc([N+](=O)[O-])cc2C(F)(F)F)cc1 | inactive | –
74 | CCC(CC)C(=O)N1CC(=O)Nc2ccc(Br)cc2C1c1ccccc1 (stereo unspecified) | 0.891 µM (active) | –
75 | Cc1cc2ncn(CCCCOc3ccccc3)c2cc1C | inactive | –
76 | Cc1csc2ncc(C(=O)N(Cc3ccccc3)c3ccccn3)c(=O)n12 | 5.62 µM (active) | –
77 | O=C1Cc2cc(S(=O)(=O)Nc3cccc(F)c3)ccc2N1 | inactive | –
78 | CCCc1noc2c1/C(=N\O)CCC2 | inactive | –
79 | NS(=O)(=O)c1ccc(CNC(=O)c2cccc(S(=O)(=O)N3CCc4ccccc43)c2)cc1 | 14.1 µM (active) | –
80 | O=C(CN1C(=O)/C(=C\c2ccc(C(F)(F)F)cc2)Sc2ccccc21)NCc1ccco1 | 10 µM (active) | –
81 | COC(=O)c1ccc(/C=N/N2C(C)CCCC2C)cc1 (stereo unspecified) | inactive | –
82 | COc1cc(OC)cc(C(=O)NNC(=O)CNC(=O)c2ccc(Br)o2)c1 | inactive | –
83 | COc1ccc(COC(=O)c2n[nH]c3ccccc23)cc1F | inactive | –
84 | CCOc1ccc(CN2CCNC(=O)C2CC(=O)NCCCC2CCCC2)cc1 (stereo unspecified) | inactive | –
85 | CSc1ccccc1NC(=O)C(C)N1C(=O)c2ccccc2S1(=O)=O (stereo unspecified) | inactive | –
86 | O=C(COC(=O)c1cc(=O)[nH]c2ccccc12)Nc1nc(-c2cccc(Br)c2)cs1 | 14.1 µM (active) | –
87 | CCOC(=O)c1sc(NC(=O)CSc2n[nH]c(CC)n2)nc1C | inactive | –
88 | COc1ccccc1C(=O)Nc1ccc(C)c(S(=O)(=O)N2CCCCC2)c1 | inactive | –
89 | O=C(COC(=O)c1ccccc1Cl)NC1CCCCCCC1 | inactive | –
90 | COc1ccc(C(CC(=O)c2ccccc2)S(=O)(=O)c2ccccc2)cc1 (stereo unspecified) | inactive | –
91 | CCOC(CNC(=O)C(=O)NCC(c1ccco1)N1CCN(c2ccc(OC)cc2)CC1)OCC (stereo unspecified) | inactive | –
92 | Cc1ccc(C(=O)Oc2coc(CSc3nnc(NC(=O)c4cccs4)s3)cc2=O)cc1C | 7.08 µM (active) | –
93 | COc1cccc(Nc2nnc(SCC(=O)N3CC(=O)Nc4ccccc43)s2)c1 | inactive | –
94 | Cc1ccccc1SCC(=O)OCC(=O)N1CC(=O)Nc2ccccc21 | inactive | –
95 | Cc1cccc(C(C)C)c1NC(=O)COC(=O)C1CC(=O)N(Cc2ccccc2)C1 (stereo unspecified) | inactive | –
96 | COc1ccccc1CCNC(=O)C(=O)NCCC1CCCCN1S(=O)(=O)c1cccs1 (stereo unspecified) | inactive | –
